The source made the active and inactive calls. Rule for the calls: active = hit-call score of the fitted dose curve at least 0.9, where 1 is the maximum; inactive = score below 0.9.

Read-out in the assay: Phosphatase and tensin (PTEN), PTEN (gene 5728)
Put plainly: LTEA_HepaRG_PTEN: Life Technologies and Expression Analysis (LTEA) Assay for Phosphatase and tensin (PTEN) using HepaRG (AID 2283523). To be noted: mRNA level, 48 h; actives raise or lower the signal. As for the experimental part:
LTEA_HepaRG is a cell based, multiplexed-readout assay that uses HepaRG, a human liver cell line, with measurements taken at 48 hours after chemical dosing on a 96-well plate.LTEA_HepaRG_PTEN is one of 102 assay component(s) measured in the LTEA HepaRG cell culture assay. It is a marker of Cell proliferation, survival, death.Data from the assay component LTEA_HepaRG_PTEN was analyzed into 1 endpoint. This assay endpoint, LTEA_HepaRG_PTEN, was analyzed with bidirectional fitting relative to DMSO as the negative control and baseline of activity. Using a type of inducible reporter, measures of mRNA induction for gain or loss-of-signal activity can be used to understand regulation of transcription factor activity. To generalize the intended target to other relatable targets, this assay endpoint is annotated to the phosphatase intended target family, where the subfamily is dual-specific phosphatase.
A total of 1060 chemcials from the ToxCast library were tested in eight-point concentration-response experiments. Cell culture and cytotoxicity assays were conducted at Thermo Fisher Scientific's Custom Services facility (Madison, WI). A single lot of human HepaRG cells (Thermo Fisher Scientific, Frederick, MD) was used for the cell culture experiments. 96-well format collagen type I coated plates of human HepaRG cells were prepared using established methods. Briefly, cryopreserved HepaRG cells were thawed, plated at a density of approximately 100,000 cells/well in HepaRG Thaw, Plate, and General Purpose media (HPRG770, Thermo Fisher Scientific), and incubated for 48 hours. 0.5% DMSO was selected as vehicle control to balance the requisite need of DMSO in HepaRG cultures to maintain differentiation (for example, baseline metabolism, proportions of hepatocytes vs. cholangiocytes), while enabling further hepatic receptor pathway activation (for example, PXR and CAR) in response to chemical exposure. 48 hours after plating, the culture medium was replaced with HepaRG Serum-Free Incudtion Media. Cells were exposed to each test chemical in duplicate and maintained in CO2 incubators for another 48 hours. Chemical plates were thawed to room temperature and 200x concentrations of treatment groups were prepared. 8-point conentration-reponse curves were made with the highest exposure at 100 uM, followed by half-log dilutions, all in 0.5% DMSO. Each test plate contained variouse controls, induction positive controls (1mM phenobarbital), cytotoxicity positive controls ([…] aflatoxin B1), vehicle controls (0.5% DMSO), and total lysis controls (0.5% DMSO). Cell morphology images were taken using an Essen IncuCyte FLR automated microscope, with six 96-well plates imaged in about 24 minutes. Images were captured and exported and JPEG files. Spent culture media was transfered to black-well plates for the LDH assay, and remaining media was sorted at -80 C for later use. Cells were treated with RLT buffer and frozen until shipped for gene expression analysis. Total RNA was isolated from the cell suspension in 75 uL of Buffer RLT (Qiagen, Germantown, MD 20874) by Quintiles/Expression Analysis (Durham, NC) using a custom isolation procedure. Total RNA from each plate well was transferred to a preamplification plate. Fluidigm's 96.96 Dynamic ArrayTM (Fluidigm, Amsterdam, the Netherlands) technology was used for gene expression analyses by quantitative reverse transcription polymerase chain reaction (qRT-PCR, performed by Quintiles/Expression Analysis, Durham, NC)89. Standard TaqManTM Assays (Applied Biosystems/ThermoFisher Scientific, Foster City, CA) were used to assess the expression of 93 genes selected based on their selectivity and sensitivity to important hepatic receptors known to be modulated by environmental chemicals; importance in human hepatocyte functionality; and hepatotoxicity. […]
In the case of `CC[C@@H]1C[C@H](N(Cc2cc(C(F)(F)F)cc(C(F)(F)F)c2)C(C)=O)c2cc(C(F)(F)F)ccc2N1C(=O)OC(C)C`, the molecule was classed as inactive.
`O=C(O)Cc1cc(I)c(Oc2ccc(O)c(I)c2)c(I)c1`: the molecule was classed as inactive.
The same measure, in the same setting: for `CCCCCCCCCC(=O)O` the value was “inactive”.
On the same count and under the same terms, for `CCO[Si](CCCNC(N)=O)(OCC)OCC` the value was “inactive”; for `C[C@]12CC[C@@H]3c4ccc(O)cc4CC[C@H]3[C@@H]1CCC2=O`, “inactive”; for `Cc1ccc2oc(CN(Cc3ccccc3)C(=O)Nc3c(F)cc(F)cc3F)c(-c3ccc(Cl)cc3)c2c1`, “inactive”.
On to `CCN(CC)C(=O)c1cc(S(=O)(=O)Cc2ccccc2)c(N2CCC(c3ccccc3)CC2)cc1N(CC)CCN(C)C`, for which the half-maximal activity concentration (AC50) (in general, the concentration at which the activity in the assay is half-maximal) was 22.9 µM (active).
With `O=C(O)Cn1c(=O)n(Cc2ccc(Br)cc2F)c(=O)c2ccc(Cl)cc21`, the outcome was inactive.
As to `COCC(C)OCC(C)OCC(C)O` (stereo not given), the molecule was classed as inactive.
Consider `O=C1CCC(C2CCCCC2)CC1`, for which the molecule was classed as inactive.
On to `CC(C)(C)c1csc(-c2cc3cc(OCc4ccccc4CC(=O)O)ccc3o2)n1`, for which the AC50 is 80.1 µM (active).
On to `O=C(Nc1ccc(Cl)cc1)Nc1ccc(Cl)c(Cl)c1`, for which the AC50 was 22.2 µM (active).
In the case of `CCCCOC(=O)c1ccc(O)cc1`, the molecule was classed as inactive.
On to `CCCCCCCCOC(=O)c1cc(O)c(O)c(O)c1`, for which the call was inactive.
As for `Cc1ncc(CO)c(CO)c1O`, the outcome was inactive.
Same read-out and setting: for `O=C(O)c1ccccc1C(=O)OCc1ccccc1` the value was “inactive”; for `Cc1oc2c(NC(=O)c3c(Cl)cccc3Cl)cccc2c1C(C)(C)O`, “inactive”.
Regarding `O=C1c2ccccc2C(=O)N1CCc1noc(-c2ccc(CN3CCCCCC3)s2)n1`, the molecule was classed as inactive.
Turning to `O=C1O[C@H]([C@@H](O)CO)C(O)=C1O`, the molecule was called inactive.
For `COc1cccc([C@H](O)C2CCN(CCc3ccc(F)cc3)CC2)c1OC`, the call was inactive.
With `C[C@]12CC[C@@H]3c4ccc(O)cc4CC[C@H]3[C@@H]1CC[C@H]2O`, the molecule was called inactive.
For `CN1C(=O)N(c2ccccc2Br)Cc2cnc(Nc3ccc4c(c3)OCC(CO)O4)nc21` (stereo not given), the molecule was called inactive.
For `NC(=O)c1nc(-c2cccc(-c3cc(F)ccc3OCC(F)(F)C(F)(F)F)c2)n[nH]1`, the AC50 was 80.5 µM (active).
Consider `CCCOC(=O)c1cc(O)c(O)c(O)c1`, for which the molecule was classed as inactive.
Take `CC/C(=C(/CC)c1ccc(O)cc1)c1ccc(O)cc1`: the AC50 was 93.8 µM (active).
Turning to `Cc1ccc(C(C)C)cc1`, the molecule was called inactive.
For `OCCO`, the call was inactive.
With `c1ccc2n[nH]nc2c1`, the result was inactive.
Turning to `CN(C)c1ccc(C(=C2C=CC(=[N+](C)C)C=C2)c2ccc(N(C)C)cc2)cc1`, the concentration at half-maximal activity (AC50) is 26.1 µM (active).
Consider `CCOC(=O)O[C@H](C)OC(=O)c1ccc2c(c1)cc(C(=O)NC1CCN(C(C)C)CC1)n2Cc1cc(-c2ccc(Cl)s2)on1`, for which the molecule was called inactive.
For the molecule `CC(O)CC(C)(C)O` (stereo not given), the call was inactive.
As to `CC1=CC(=O)/C(=C(/C)O)C(=O)O1`, the molecule was called inactive.
`CC[C@H](NC(=O)c1cc(F)ccc1NS(=O)(=O)c1cccc2cccnc12)c1ccccc1`: the call was inactive.
On to `CCCCOC(=O)CC(CC(=O)OCCCC)(OC(C)=O)C(=O)OCCCC`, for which the outcome was inactive.
On to `CCN(Cc1cccnc1)C(=O)c1cccc(Cl)c1[C@]1(C)C(=O)N(Cc2ccc(OC)cc2OC)c2ccc(Cl)cc21`, for which the molecule was called inactive.
As to `Oc1ccc2ccccc2c1`, the call was inactive.
For `CN(C[C@@H](CC[N+]12CCC(C3CCCCC3)(CC1)CC2)c1ccc(Cl)c(Cl)c1)C(=O)c1cc(C(F)(F)F)cc(C(F)(F)F)c1`, the concentration at half-maximal activity (AC50) was 71.1 µM (active).
As to `CCCCCc1ccc(N)cc1`, the call was inactive.
Take `CCCCCCCCN(C)CCCCCCCC`: the molecule was classed as inactive.
Regarding `c1ccc(C[n+]2cccc3ccccc32)cc1`, the call was inactive.

For the origin of these results see PubChem BioAssay (EPA / NIEHS).
